Hck Nef HTS = inhibitors of human Hck kinase activated by Nef | Recombinant Hck-YEEI plus Nef, Z-Lyte FRET kinase assay | inhibition, % at 20 µM | hit rate 0.68% among 220,000;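 active = Hck-Nef kinase inhibition above about 50%, limit read from the data; inactive = inhibition below that limit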
Target sequence (P08631 whole entry, looked up): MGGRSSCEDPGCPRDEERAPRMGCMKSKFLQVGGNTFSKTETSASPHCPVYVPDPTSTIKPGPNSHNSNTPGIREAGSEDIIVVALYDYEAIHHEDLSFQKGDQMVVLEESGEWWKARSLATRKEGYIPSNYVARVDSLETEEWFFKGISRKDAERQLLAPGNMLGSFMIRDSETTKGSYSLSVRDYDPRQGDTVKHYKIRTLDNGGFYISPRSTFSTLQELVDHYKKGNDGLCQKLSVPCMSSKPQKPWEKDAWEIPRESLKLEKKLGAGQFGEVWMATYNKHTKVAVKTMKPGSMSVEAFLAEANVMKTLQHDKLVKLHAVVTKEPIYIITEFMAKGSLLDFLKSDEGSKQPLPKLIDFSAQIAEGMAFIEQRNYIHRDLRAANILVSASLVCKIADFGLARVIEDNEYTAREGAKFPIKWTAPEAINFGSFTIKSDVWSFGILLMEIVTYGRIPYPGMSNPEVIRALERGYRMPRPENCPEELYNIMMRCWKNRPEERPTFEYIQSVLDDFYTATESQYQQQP
p97 inhibitor = inhibitors of human p97 ATPase; hit rate 0.42% among 220,000; inhibition, % at 8 µM; P55072; AID 1481; recombinant p97 ATPase, Kinase-Glo ATP luminescence, 3 h; in the data active = inhibition above about 15%
PGE2 EP2 inh = blocks the human prostaglandin E2 receptor EP2; inhibition, % at 25 µM; P43116; C6 glioma cells expressing human EP2, cAMP TR-FRET; cells stimulated with saturating PGE2; hit rate 0.52% among 260,000; AID 1422;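 active = percent inhibition above 40 after rounding to a whole number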;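 note: rat C6 glioma host cells with rolipram phosphodiesterase inhibitor present; the protocol text gives 20 µM as final concentration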
EP2 modulator = EP2 receptor (human) modulation | P43116 | EP2-expressing cells, cAMP HTRF FRET, PGE2 co-stimulation | induction, % at 25 µM | hit rate 0.83% among 260,000;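 active = compounds whose cAMP rise, as percent of the full-agonist control response, exceeds 60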;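 note: rat C6 glioma line stably carrying human EP2 under a CMV promoter; the protocol text gives 20 µM as final concentration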
Arbovirus inh = antivirals against arbovirus infection; arbovirus infection cell-based antiviral screen; inhibition, % at 10 µM; hit rate 0.37% among 200,000; AID 1251; in the data active = inhibition above about 30%
EP2 confirm = human EP2 receptor cAMP induction, negative in counter-screens; AID 1080; C6 glioma EP2 cells, cAMP HTRF induction; plus low (about EC15) PGE2 agonist; hit rate 47% among 1,300; calls only at 20 µM (by protocol); shares compounds with EP2 modulator;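 active = cAMP induction above 50% in the main assay while under 30% in all four parallel counter assays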;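 note: rat C6 glioma cells stably expressing human EP2 receptor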
A number is an active result; n = inactive; x = no result given; + = active, no number; ! = repeats disagree. Compounds with a hit are over-represented: about 2.4% of the library has one in this group of screens.

SMILES	Hck Nef HTS	p97 inhibitor	PGE2 EP2 inh	EP2 modulator	Arbovirus inh	others
OC(COc1ccccc1)Cn1c2ccccc2c2ccccc21 (stereo unspecified)	n	n	n	71	n	EP2 confirm=+
CCc1nc(SCC(=O)c2ccc(NC(C)=O)cc2)c2ccccc2n1	x	x	n	n	x
CCOC(=O)c1c(CC(C)C)csc1NC(=O)C(C)C	n	n	n	n	n
COc1cccc2cc(C(C)=O)oc12	n	n	n	n	n
CCc1ccc2[nH]c(=O)c(CN(CCO)S(=O)(=O)c3ccccc3)cc2c1	x	x	n	n	x
Cc1nc(SCc2c(F)cccc2Cl)c2c(=O)n(C)c(=O)n(C)c2n1	n	n	n	62.2	n
COC(=O)c1ccc(-c2ccco2)n1Cc1ccccc1Cl	n	n	n	71	n	EP2 confirm=+
COc1ccc2c(c1)CC/C2=N\NC(=O)c1ccccc1	n	n	n	n	n
CCCc1cc(=O)n2[nH]c(NCc3cccs3)nc2n1	n	n	n	71	n	EP2 confirm=n
Cc1cc(C)c(C)c(Cn2c(CO)nc3ccccc32)c1C	n	n	n	80	n	EP2 confirm=+
Cc1cc2ccc(C)c(C)c2nc1SCC(N)=O	x	x	n	n	x
COc1ccc2c(c1)c1ncnc(N3CCN(Cc4ccc5c(c4)OCO5)CC3)c1n2C	n	n	n	n	n
Cc1n[nH]c(C)c1SCC(=O)Nc1ccc(F)cc1	n	n	n	n	n
CCCCC(CC)CN1CN(CC(CC)CCCC)CC(C)(N)C1 (stereo unspecified)	x	x	n	n	x	EP2 confirm=n
COc1ccc(NC(=O)CSc2nnc(-c3ccc(O)cc3)o2)c(OC)c1	x	x	n	n	x
C[N+](C)(C)/N=C/c1ccc(O)c(O)c1	x	x	n	n	x
COc1ccc(NC(=O)c2ccco2)cc1NC(=O)c1ccc(C)c(Cl)c1	x	x	n	n	x
Brc1cccc(-c2nnc(SCc3ccon3)n2-c2ccccc2)c1	n	n	n	n	n	EP2 confirm=n
CC1CCCC(C)N1C(=O)Cn1ncc2cccn2c1=O (stereo unspecified)	x	x	x	n	x
COC(=O)c1c(NC(NC(=O)C(C)C)C(Cl)(Cl)Cl)sc2c1CCCC2 (stereo unspecified)	n	n	n	n	n	EP2 confirm=n
CCN(CC)Cc1c(O)ccc2c(-c3ccccc3)cc(=O)oc12	n	n	n	n	n
O=C1c2ccccc2C(=O)N1Nc1ccccc1	n	n	x	n	n
CSc1ccccc1NC(=O)CO/N=C(\C)c1cc2ccccc2o1	n	n	n	n	38.1
CCOC(=O)c1c(CC(C)C)csc1NC(=O)CCl	n	n	x	74	n	EP2 confirm=n
O=C1C=CC(=O)N1CCCCCCN1C(=O)C=CC1=O	n	n	135	n	n
SMILES	Hck Nef HTS	p97 inhibitor	PGE2 EP2 inh	EP2 modulator	Arbovirus inh	others
CCCC1=C(C(=O)OCC)C(c2ccco2)C(C#N)=C(N)O1 (stereo unspecified)	n	n	n	n	n
Cc1ccccc1Cn1c(Cc2ccccc2)nc2ccccc21	n	n	n	71	n	EP2 confirm=+
N#Cc1c(N)nc2c3c(sc(=N)c2c1N)NC(=O)CC3c1c(F)cccc1Cl (stereo unspecified)	n	n	n	68	n	EP2 confirm=+
CC(Cc1ccccc1)NC(=O)C1(c2ccccc2)CCOCC1 (stereo unspecified)	n	n	n	69	n	EP2 confirm=n
C#CCn1c(S(=O)(=O)Cc2ccc(F)cc2)nc(-c2ccccc2)c1-c1ccccc1	n	n	n	65	n	EP2 confirm=+
COc1cccc(C2=NN(C(=O)c3ccccc3)C(O)(C(F)(F)F)C2)c1 (stereo unspecified)	n	n	x	64.5	n
Cc1cc(C(=O)Nc2sc3c(c2C#N)CCC3)no1	n	n	n	n	n
CCOc1ccc(-n2nc3c(=S)[nH]nc(C)c3c2C)cc1	n	n	n	66	n	EP2 confirm=n
Cc1ccccc1Cn1c(-c2cncs2)nc2ccccc21	n	n	n	68	n	EP2 confirm=n
COc1ccc(C2(NC(=O)c3cnc(N4CCOCC4)nc3)CCCC2)cc1	x	x	n	n	x
CC(=O)NNC(=O)C(=O)c1c[nH]c2ccccc12	x	x	n	n	x
COC(=O)c1ccccc1NC(=O)C1COc2ccccc2O1 (stereo unspecified)	n	n	n	n	n
COc1ccc(/C=C2/SC(=O)N(CCC(=O)Nc3ccc(C)cc3)C2=O)cc1OC	n	n	n	n	n
CCOC(=O)C1=C(C)N(C)C(C)=C(C(=O)OCC)C1c1ccccc1	n	n	n	67	n	EP2 confirm=+
N#CCSc1nc2sc3c(c2c(=O)n1C1CCCCC1)CCCC3	n	n	n	73	n	EP2 confirm=+
Clc1ccccc1CN(CCCn1ccnc1)Cc1cccs1	x	x	n	n	x
CCc1ccc(Nc2oc(C)cc(=O)c2C(C)=O)cc1	n	n	n	68.1	n	EP2 confirm=n
CCc1cc2ccc(OC)cc2nc1SCC(=O)Nc1ccc2c(c1)OCO2	x	x	n	76	x
CCOC(=O)c1ccccc1NC(=O)CSc1ncc(C(=O)OCC)c(N)n1	n	n	n	65!	n	EP2 confirm=n
COc1ccc(C2=Nn3c(nnc3-c3ccc(OC)cc3)SC2)cc1	n	n	n	92	n	EP2 confirm=+
Cc1ccc(N(Cc2ccccc2)Cc2ccccc2)cc1	x	x	n	n	x	EP2 confirm=n
O=C(Nc1ccc(Cl)cc1)c1csc(-c2ccncc2)n1	n	n	n	n	n
CCc1nc(N2CCCCC2C)c2oc3ccccc3c2n1 (stereo unspecified)	n	n	n	n	n
COCCCNC(=O)c1cc2c(=O)n3cccc(C)c3nc2n(C(C)C)c1=N	166.9	n	n	n	n
CSc1ccc(-c2nnn(Cc3ccc(Br)cc3)n2)cc1	n	n	43.0	n	n
SMILES	Hck Nef HTS	p97 inhibitor	PGE2 EP2 inh	EP2 modulator	Arbovirus inh	others
CCC(=O)N1CCN(c2nc(-c3ccccc3)c3c(c2C#N)CCCC3)CC1	n	n	n	81	n	EP2 confirm=n
CNC(=O)Cc1nc2ccccc2n1CC(=O)Nc1cccc(Cl)c1	x	x	n	n	x
O=C(/C=C/c1ccc2c(c1)OCCCO2)c1ccc2ccccc2c1O	n	n	n	n	32
CC(=O)c1cc2ccc(O)cc2oc1=O	+	n	n	n	x
COc1ccc(C(=O)N/N=C2\C(=O)c3c(C)cc(C)cc3CC2(C)C)cc1	x	x	53	n	x
Cc1ccc2cc(C(c3nnnn3C3CCCC3)N3CCc4ccccc43)c(=O)[nH]c2c1 (stereo unspecified)	x	x	n	n	x
CC(=O)Oc1c2c(c3c(c1CC=C(C)C)O[C@]14C(=C[C@@H]5CC1C(C)(C)OC4(C/C=C(\C)C(=O)O)C5=O)C3=O)OC(C)(CCC=C(C)C)C=C2 (stereo partly specified)	x	x	n	n	x	EP2 confirm=n
COC(=O)CCC(=O)OC1(C)C(=O)C2=CN(Cc3ccc(OC)cc3)C(c3ccc(OC)cc3)=CC2=C(Br)C1=O (stereo unspecified)	x	x	n	x	x
CCOC(=O)C1=C(N)OC(C)=C(C#N)C1c1ccco1 (stereo unspecified)	n	n	n	n	n	EP2 confirm=n
COCC(=O)N1CCCN(c2nc3c(C)cccc3cc2C#N)CC1	n	n	n	n	n
COc1ccc(C2C3=C(CC(C)(C)CC3=O)NC3=C2C(=O)c2ccccc23)c(OC)c1OC (stereo unspecified)	x	x	n	n	x

Compound activity from PubChem.
